Results published in PubChem BioAssay (NCI).
Compounds without any hit were thinned out: in the full panel of roughly 83,000, 20% have a hit.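 Single-dose data. Exposure time 48 hours. Values below 10 considered active.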 Unmarked numbers belong to inactive results. Activity calls are given as the source filed them.

These compounds were tested on PC-3 prostate (assay: NCI-60 one-dose screen, 48 h (100 = growth as untreated, 0 = no growth, -100 = all killed)). Conditions: 10 µM unless noted.
Method: Growth inhibition of the PC-3 human tumor cell line is measured as a screen for anti-cancer activity. Cells are grown in 96 well plates and exposed to the test compound for 48 hours. Compounds are tested at a single concentration, which is 10^-5 M for most compounds. The reported endpoint is percent growth (GI% or GIPRCNT), where numbers from 0 - 100% represent growth inhibition, and numbers from -100% - 0 represent cell death. For example, a value of 40 represents 60% growth inhibition. A value of 0 means no net growth occurred over the course of the experiment. A value of -40 indicates 40% of cells at the beginning of the experiment died by the end of the experiment. A value of -100 means all cells are dead at the end of the experiment.
NCI-60 Human Tumor Cell Lines Screen was performed using the standard one-dose NCI protocol, which is described in more detail at https://dtp.cancer.gov/discovery_development/nci-60/default.htm.
Compounds with GIPRCNT values below 10 were considered active. Activity score was based on GIPRCNT using the following formula: […]
Score is 0 for GIPRCNT values of 100 or above, 50 for GIPRCNT values of 0, and 100 for GIPRCNT values of -100.

Structure (SMILES) | growth
CC(C)(C)[Si](C)(C)O[C@H]1C(=O)C=CN2CC=C[C@@H]12 | 91.9% [100 µM]
O=C1/C(=C/c2ccc(F)cc2)COc2ccc(O)cc21 | 89.2%
Brc1ccc2[nH]cc(-c3nonc3-c3c[nH]c4ccccc34)c2c1 | 35.2%
O=C(O)CNC1=C(Cl)C(=O)c2ccccc2C1=O | 77.7%
CC1(C)CC[C@]2(c3nnc(-c4ccncc4)o3)CC[C@H]3C(=CC[C@H]4[C@@]3(C)CC[C@H]3C(C)(C)C(=O)CC[C@]43C)[C@@H]2C1 | 25.1%
Cc1nc(N2CCOCC2)sc1S(N)(=O)=O | 92.3%
Oc1ccc(CCn2c(O)c(/C=C3\CN=c4ccccc4=N3)sc2=S)cc1 | 60.2%
CCN(CC)C(=S)SC(SC(=S)N(CC)CC)C(=O)c1nnn(-c2ccc([N+](=O)[O-])cc2)c1C | 78.1%
O=C(/C=C/c1cn(-c2ccccc2)nc1-c1ccc([N+](=O)[O-])cc1)c1ccc(Cl)cc1 | 58.8%
c1ccc(C2=NN[C@H](c3cn(-c4ccccc4)nc3-c3ccccc3)C2)cc1 | 43.5%
O=C1c2cccc3cccc(c23)C(=O)N1N1C(=O)c2cccc3c(N4CCOCC4)ccc(c23)C1=O | 91.2%
O=C(O)[C@@H]1c2ccccc2-c2ccccc2[C@H]1C(=O)O | 90.9%
CC1=Nc2cnc(Nc3ccc(OCCN4CCCC4)cc3)nc2Nc2ccccc21 | 61.7%
COC(=O)c1n[nH]c2ccc3nc(-c4cn[nH]c4C(F)(F)F)c4c(c3c12)CCCC4 | 64.4%
COc1ccc(-c2nn(-c3ccccc3)cc2/C=C2/SC(=S)N(C)C2=O)cc1 | 84.9%
O=C(/C=C/c1ccccc1)c1cccc(OCCCOc2cccc(C(=O)/C=C/c3ccccc3)c2)c1 | 82.8%
Cc1cc2c([nH]1)CSc1cc(S(=O)(=O)c3ccccc3)c(=O)[nH]c1-2 | 23% [100 µM]
CNC(=O)c1cc(Oc2ccc3nc(NC(C)=O)sc3c2)ccn1 | 96.3%
CCN(CC)CCNC(=O)c1cn2ncnc(Oc3ccc(NC(=O)Nc4ccc(Cl)c(C(F)(F)F)c4)c(F)c3)c2c1C | 7.99% (active)
CN1C(=O)/C(=C/c2cn(-c3ccccc3)nc2-c2ccccc2)SC1=S | 90.2%

Structure (SMILES) | growth
Cc1cccnc1NC(=S)Nc1ncccc1C | 99.9%
COc1ccc(/C=C2\COc3ccc(O)c(O)c3C2=O)cc1 | 17.7%
O=C(NCCCN1CCOCC1)c1cccc(N2C(=O)/C(=C/c3ccc(F)cc3)SC2=S)c1 | 75.3%
COc1cccc([C@H]2c3[nH]c4ccccc4c3C[C@H]3C(=O)N(CCCCCCC(=O)NO)CC(=O)N23)c1 | 42.5%
CSc1nnc(-c2cnn3c2NC(c2ccccc2)C3)n1-c1ccc(C(F)(F)F)cc1 (stereo not given) | 46.3%
Cc1cc(=O)[nH]c2c(C#N)cnn12 | 107%
Cc1ccc(/C=C2\CN(C(=O)OC(C)(C)C)C/C(=C\c3ccc(C)cc3)C2=O)cc1 | 29.9%
COc1cc(-c2cc(-c3cccs3)c(C#N)c(N3CCOCC3)n2)cc(OC)c1OC | 67%
COc1ccc2[nH]cc(-c3nc(-c4cn(C)c5c(Cl)nccc45)cs3)c2c1 | 23.4%
C=C1C(=O)O[C@H]2[C@H]1CC/C(COC(=O)NCc1ccc(Cn3c(=O)sn(CCI)c3=O)cc1)=C\CC[C@@]1(C)O[C@@H]21 | 75.6%
COc1cc(OC)c2sc(-c3ccc(-n4cncc4-c4ccc(OC)c(OC)c4)cc3)nc2c1 | 27.6%
Cn1cccc1C(=O)C1C(c2cccc([N+](=O)[O-])c2)C2C3CCCCC3CN2C12C(=O)Nc1ccc(Cl)cc12 (stereo not given) | 35.2%
C=C1C(=O)O[C@H]2[C@H]1CC/C(COC(=O)CCSCCC(=O)OC/C1=C/CC[C@@]3(C)O[C@H]3[C@H]3OC(=O)C(=C)[C@@H]3CC1)=C\CC[C@@]1(C)O[C@@H]21 | -14.5% (active)
O=C(NNc1nccc(Nc2ccc(S(=O)(=O)Nc3ccncc3)cc2)n1)c1ccccc1 | 100%
COC(=O)[C@]1(C)CCC[C@]2(C)[C@H]3C[C@H]4C(C(C)C)=C[C@]3(CC[C@H]21)[C@H]1[C@@H]4[C@@H](OCCC#N)CC[C@@H]1OCCC#N | 2.36% (active)
C#Cc1cccc(Nc2ncnc3ccc(-c4cncc(NS(C)(=O)=O)c4)cc23)c1 | 26.8%
O=[N+]([O-])c1ccc(S(=O)(=O)N2CCN(C3=NS(=O)(=O)c4ccccc4N3c3ccccc3)CC2)cc1 | 87.4%
CN(C)CC(=O)Nc1ccc2ncnc(Nc3ccc(Oc4cccc(C(F)(F)F)c4)c(Cl)c3)c2c1 | 61.7%
N#Cc1cccc(F)c1 | 102%
Oc1c(Cl)cc(Cl)c2ccc(Cn3cc(-c4cc(C(F)(F)F)cc(C(F)(F)F)c4)nn3)nc12 | 74.8%
